Test results published in PubChem BioAssay (NCI).
Several values for one entry are separate records, joined by “and”; a condition that tells them apart may be missing. Equal values may be shown once. This is part of a sample that, as a whole, favours compounds with a hit. Of some 83,000 tested, about 20% had one in any assay.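 Single-dose data. Exposure time 48 hours. Values below 10 considered active.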 Values without a mark were called inactive. Activity calls are given as the source filed them.

test system: HL-60(TB) leukemia; assay: NCI-60 one-dose screen, 48 h (100 = growth as untreated, 0 = no growth, -100 = all killed); conditions: 10 µM unless noted

Row | Compound | growth
1 | OCCSc1ccc(Cl)cc1 | 131% and 90.3%
2 | CCc1nc2c(=O)[nH]cnc2o1 | 106%
3 | OCC(O)c1nc2ccc3[nH]ncc3c2c2c1CCCC2 (stereo not given) | -16.9% (active)
4 | COc1ccccc1NC(=O)c1sc2nc3c(cc2c1N)C(=O)CCC3 | 98.6%
5 | O=c1[nH]ncc(Br)c1Br | 65.5%
6 | C#Cc1ccc(-n2c(/C=C/c3ccc(Cl)c(F)c3)nc3ncccc3c2=O)cc1 | -35.9% (active)
7 | CN1CCN(Cc2ccc(NC(=O)c3cncc(C#Cc4cnccc4C(F)(F)F)c3)cc2C(F)(F)F)CC1 | 38.4%
8 | Cc1c(C(N)=O)sc2ncn(CC(=O)NN=C3CCCCC3)c(=O)c12 | 123%
9 | Cc1cc(O)c(C2=NN(c3ccc(S(N)(=O)=O)cc3)C(c3ccc(Cl)cc3)C2)c(C)c1Cl (stereo not given) | 18.4%
10 | Cc1cc(-c2ccc(NS(=O)(=O)c3ccccc3)c(C)c2)ccc1NS(=O)(=O)c1ccccc1 | 74.5% and 97.3%
11 | COc1ccc(/C=C2/SC(=Nc3c(C)nn(-c4ccccc4)c3N)NC2=O)cc1 | 16.6%
12 | COc1cc2nc(-c3ccc(C(F)(F)F)cc3)cc(OCCCN3CCCCC3)c2cc1OC | 25%
13 | CCOC(=O)c1nnn(C(Cc2ccccc2Cl)C(=O)OCC)c1C (stereo not given) | 96.5%
14 | CN(C)C(=S)Sc1ccc([N+](=O)[O-])cc1[N+](=O)[O-] | -5.16% (active)
15 | Cn1c([N+](=O)[O-])cnc1/C=C1\Oc2ccc(Cl)cc2C1=O | -2.57% (active)
16 | O=C(NCCc1ccc(O)c(O)c1)C12CC3CC(CC(C3)C1)C2 | 57%
17 | Cc1ccc(/C=C/C(=O)c2ccc(N)cc2)c(C)c1 | 60.3%
18 | CCN(CC)CCCC(CNc1ccnc2cc(Cl)ccc12)c1ccc(Cl)cc1 (stereo not given) | -40.4% (active) and -71% (active)
19 | CSc1nnc(-c2cc3c([nH]c4ccccc43)c(-c3cccc(O)c3)n2)n1-c1ccccc1 | 7.59% (active)
20 | COc1ccccc1Nc1nnc(-c2ccc(Cl)cc2)o1 | -9.62% (active)

Row | Compound | growth
21 | COc1cc(C(=O)/C=C/c2c(C)n([O-])c3ccc(C(F)(F)F)cc3[n+]2=O)cc(OC)c1OC | 69%
22 | CCOC(=O)C1=CN(C)C=C(C(=O)OCC)C1c1cc(Br)c(OCC)c(OC)c1 | 66.7%
23 | O=C(O)Cc1ccccn1 | 106%
24 | CSc1nc(NCCO)c(C#N)c(-c2cccc(N)c2)n1 | 96.1%
25 | COc1ccc(Cn2c(NCCCN(C)C)nc(=O)n(Cc3ccc(F)cc3)c2=O)cc1 | 95.7%
26 | Cc1cc(O)ccc1C1=NN(c2ccc(S(N)(=O)=O)cc2)C(=O)CC1 | 4.22% (active)
27 | COc1ccc2c(c1)sc1nc(-c3ccc(Br)cc3)cn12 | 80.7%
28 | COc1ccc(C(=O)Nc2ncc(Cc3cccc(Cl)c3)s2)cc1OC | 11.1%
29 | CN1CCN(CCCN2c3ccccc3Sc3ccc(Cl)cc32)CC1 | 98.9% and 50.7%
30 | Cc1nc2ccccc2c(/C=C/c2ccc(Cl)cc2)c1C(=O)/C=C/c1ccc(Cl)cc1 | -34.6% (active)
31 | O=[N+]([O-])c1ccc(Nc2nc(NCCN3CCOCC3)ncc2[N+](=O)[O-])cc1 | 102%
32 | CCOC(=O)c1sc2ncc(-c3ccc(OC)cc3)n2c1C | 86.5%
33 | COc1ccc(-c2nc(SCC(C)C)nc(N/N=C\c3ccc(F)cc3)c2C#N)cc1 | 83.4%
34 | COc1ccc(NC(=O)CSc2nc3ccc(Cl)cc3c(=O)n2-c2ccccc2C(F)(F)F)c(OC)c1OC | 105%
35 | CC[N+](CC)=c1cc2oc3cc(N(C)C)ccc3nc-2cc1C | -8.38% (active)
36 | COc1cc(C(=O)NNC(=O)c2ccc(NC(=O)CCl)cc2)cc(OC)c1OC | 77.9%
37 | Cc1cccc(/C=C\C(=O)c2ccccc2)c1 | 98.8% and 58.7%
38 | CC(C)(C)CC(C)(C)c1ccc(OCCOCCSC(=N)N)cc1 | -51.7% (active)
39 | O=C1/C(=C2/C=Nc3ccccc32)N(O)c2ccccc21 | 8.87% (active)
40 | COC(=O)CCCCCCN=Cc1c(O)c(O)c(C(C)C)c2cc(C)c(-c3c(C)cc4c(C(C)C)c(O)c(O)c(C=NCCCCCCC(=O)OC)c4c3O)c(O)c12 | 16.6%
